Test results reported in PubChem BioAssay (NCATS).
Where “and” joins values, the source holds several entries; their conditions need not be identical. Equal values may be shown once. Values without a mark were called inactive. Records with an inconclusive call do not appear. Entries that show only a call come without a potency. Calls of active or inactive are those of the source. Unless noted, calls come from the whole dose curve; as a rule, active = well fitted curve in the direction sought with a large enough effect; inconclusive = small, poorly fitted or top-dose-only effect, or another doubt; inactive = no such curve, though single readings can be large; an effect the other way counts as inactive or inconclusive.

Key:
[1] = Cellular Toxicity (caspase-3) N2a (AID 665);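 note: compound exposure lasted 16 h at 37 °C before readout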
Procedure, shortened: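 Luminescent Caspase-Glo 3/7 readout in N2a mouse neuroblastoma cells after 16 h compound exposure at 37 °C. Signal scaled to DMSO (basal) and 10 uM staurosporine (100%). Concentration-response fitted with Hill equation for AC50.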

[2] = Cellular Toxicity (caspase-3) NIH 3T3 (AID 666)
Procedure, shortened: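 NIH 3T3, 1000 cells/well, 5 hr settle then 16 hr compound at 37°C; Caspase-Glo 3/7, 20 min RT, luminescence. DMSO = basal, 100 uM tamoxifen = 100%. Hill-equation AC50, qHTS.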

[3] = MultiTox-Fluor Cytotoxicity Assay - LYMP1-003 - Dead Cells (AID 961); note: nearly all actives have a fitted effect of over 70% in size; note: potency is the fitted concentration of half-maximal effect
Procedure, shortened: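 Dead-cell protease release, detected as bis-AAF-R110 fluorescence at 485/520 nm, was measured in LYMP1-003 cells after 16 h compound treatment at 37 C. AC50 values came from Hill-modeled qHTS curves normalized to DMSO (0%) and 15 uM tetraoctylammonium bromide (100%).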

[4] = MultiTox-Fluor Cytotoxicity Assay - LYMP1-003 - Live Cells (AID 962);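 note: cytotoxic hits lower the live-cell protease signal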
Procedure, shortened: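 Readout: live-cell fluorescence (Ex/Em=405/510) from GF-AFC cleavage after 60 min MultiTox-Fluor reagent at room temperature. Lymphoblastoid LYMP1-003 cells, 16 hr compound treatment, 37 C. Concentration-response fitted to standard Hill equation for AC50.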

[5] = biological target: Estrogen receptor (Homo sapiens) (UniProt P03372); test: qHTS assay for small molecule agonists of estrogen receptor alpha signaling (AID 588514; calls by dose curve; note: nearly all actives have a fitted effect of over 70% in size; note: potency is the fitted concentration of half-maximal effect)
Chain of Estrogen receptor (Homo sapiens) (P03372 whole entry, looked up): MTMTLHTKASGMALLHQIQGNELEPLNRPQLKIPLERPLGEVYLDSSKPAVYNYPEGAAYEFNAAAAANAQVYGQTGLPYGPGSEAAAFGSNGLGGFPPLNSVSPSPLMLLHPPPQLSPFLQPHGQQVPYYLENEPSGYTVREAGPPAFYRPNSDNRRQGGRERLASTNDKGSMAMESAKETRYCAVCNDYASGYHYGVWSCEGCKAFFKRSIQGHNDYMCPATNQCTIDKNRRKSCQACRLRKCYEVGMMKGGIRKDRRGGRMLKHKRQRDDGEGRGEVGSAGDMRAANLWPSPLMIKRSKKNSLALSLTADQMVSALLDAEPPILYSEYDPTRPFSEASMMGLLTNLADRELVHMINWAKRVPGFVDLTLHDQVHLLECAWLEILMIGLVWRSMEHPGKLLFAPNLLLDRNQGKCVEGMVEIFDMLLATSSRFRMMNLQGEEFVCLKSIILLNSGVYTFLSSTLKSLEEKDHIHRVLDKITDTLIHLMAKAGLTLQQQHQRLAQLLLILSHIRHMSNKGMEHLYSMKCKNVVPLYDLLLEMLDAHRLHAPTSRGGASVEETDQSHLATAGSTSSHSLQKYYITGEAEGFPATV
Procedure, shortened: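 Read-out: CCF4 fluorescence from a beta-lactamase reporter in ER-alpha-UAS-bla HEK 293 cells after 18 hrs of compound exposure at 37 C. Normalized to 20 nM 17-beta-estradiol (100%) and DMSO (0%).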

[6] = qHTS assay for small molecule activators of the nuclear factor-kappa B (NF-kB) signaling pathway (AID 651749; active = well fitted activation curve with a large enough effect in the signal ratio; the % refers to the signal ratio); conditions: NF-kB-bla ME-180 cells, beta-lactamase FRET ratio, 16 h; active compounds read high
Procedure, shortened: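 Beta-lactamase reporter expression, controlled by NF-kB response elements in ME-180 cells, was quantified fluorometrically via FRET disruption; cells at 2,000/well had been incubated with 23 nL test compound for 16 hr.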

[7] = qHTS assay for small molecule agonists of the antioxidant response element (ARE) signaling pathway measured by Nrf2-dependant transcriptional activity - cell viability counter screen (AID 720653; active = well fitted curve in the direction sought with a large enough effect in the repeat runs; an effect the other way counts as inactive or inconclusive); conditions: ARE-bla HepG2 viability, CellTiter-Glo ATP luminescence, 16 h; max response: active compounds read low
Procedure, shortened: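 ARE-bla HepG2 cells (2,000/well) rested 5 hrs at 37C/5% CO2, then exposed to compounds in DMSO for 16 hrs. Viability was read in the same wells as intracellular ATP by luminescence, 30 min at room temperature after reagent addition.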

[8] = Cell Viability - NIH 3T3 (AID 541); conditions: NIH 3T3 cell viability, qHTS; activity change, negative = cytotoxicity: at 92.2 µM (top of the series);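 note: cells exposed to compound for 40 hours; nearly all actives have a fitted effect of over 25% in size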; note: potency is the fitted concentration of half-maximal effect
Procedure, shortened: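 qHTS format; 40 hr compound exposure, 37 °C; CellTiter-Glo luminescence (cellular ATP) read-out after 20 min at RT. Decrease in ATP = cytotoxicity; AC50 from standard Hill fit.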

[9] = Cell Viability - HUV-EC-C (AID 542);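 note: cells exposed to compound for 40 hours; nearly all actives have a fitted effect of over 35% in size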; note: potency is the fitted concentration of half-maximal effect
Procedure, shortened: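 Luminescent ATP read-out (CellTiter-Glo, 20 min room temperature) after 40 hr compound treatment of HUV-EC-C cells at 37 °C. Concentration-response data fitted with the standard Hill equation to give AC50; tamoxifen and doxorubicin served as positive controls.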

[10] = Cellular Toxicity (caspase-3) HUV-EC-C (AID 656); note: potency is the fitted concentration of half-maximal effect
Procedure, shortened: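 Luminescent Caspase-Glo 3/7 readout after 16 h, 37 °C compound exposure of HUV-EC-C endothelial cells, 1000 per well, complete medium. AC50 derived by Hill fitting, with DMSO as baseline and 100 uM tamoxifen as full activation.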

[11] = Cellular Toxicity (caspase-3) H-4-II-E (AID 663); conditions: Potency: caspase-3 activation;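 note: cells exposed to compound for 16 hr before readout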
Procedure, shortened: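 Caspase 3/7 activation measured in H-4-II-E cells in complete culture medium after 16 hr treatment at 37 °C, using luciferase-coupled substrate readout; AC50 values come from Hill-equation fits of normalized concentration-response data.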

[12] = biological target: Cytochrome P450 3A4 (Homo sapiens) (UniProt P08684); test: qHTS Assay for Inhibitors and Substrates of Cytochrome P450 3A4 (AID 884); note: nearly all actives have a fitted effect of over 50% in size; note: potency is the fitted concentration of half-maximal effect
Chain of Cytochrome P450 3A4 (Homo sapiens) (P08684 whole entry, looked up): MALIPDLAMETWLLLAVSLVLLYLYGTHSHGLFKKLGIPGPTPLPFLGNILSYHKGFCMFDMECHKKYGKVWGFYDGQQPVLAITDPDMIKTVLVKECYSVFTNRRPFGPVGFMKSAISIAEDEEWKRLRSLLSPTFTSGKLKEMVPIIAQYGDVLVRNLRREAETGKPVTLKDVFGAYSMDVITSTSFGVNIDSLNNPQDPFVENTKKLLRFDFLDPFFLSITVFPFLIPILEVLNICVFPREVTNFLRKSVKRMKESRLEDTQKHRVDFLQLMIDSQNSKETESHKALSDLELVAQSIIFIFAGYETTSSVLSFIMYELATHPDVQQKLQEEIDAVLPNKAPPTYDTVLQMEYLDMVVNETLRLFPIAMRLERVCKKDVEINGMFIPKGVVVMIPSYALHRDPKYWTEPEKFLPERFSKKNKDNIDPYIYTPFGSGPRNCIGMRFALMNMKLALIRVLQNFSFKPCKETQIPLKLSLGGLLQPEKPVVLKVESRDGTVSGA
Procedure, shortened: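 Luminescent readout of luciferin produced by CYP3A4 (20 nM) dealkylation of Luciferin-PPXE, 25 uM (its KM). NADPH-driven reaction ran 60 min at RT after 10 min compound preincubation; data scaled to 57 uM ketoconazole as 100% inhibition.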

[13] = Cell Viability - LYMP2-003 (AID 965);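 note: cells exposed to compounds for 24 h before reading; nearly all actives have a fitted effect of over 50% in size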; note: potency is the fitted concentration of half-maximal effect
Procedure, shortened: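 CellTiter-Glo luminescence quantified ATP loss after 24 h compound treatment of LYMP2-003 lymphoblastoid cells at 37 C. Titration series were fitted with the standard Hill equation to give AC50.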

[14] = biological target: Estrogen receptor (Homo sapiens) (UniProt P03372); test: qHTS assay for small molecule antagonists of estrogen receptor alpha signaling (AID 588513; active = well fitted curve in the direction sought with a large enough effect in the signal ratio, with a control signal flat, not every such curve was filed as active; the % refers to the signal ratio)
Procedure, shortened: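 Antagonist mode: inhibition of 0.5 nM 17-beta-estradiol-driven beta-lactamase reporter in HEK 293 ER-alpha-UAS-bla cells, 18 h at 37C, CCF4 readout after 2 h at RT. Normalised to estradiol and DMSO; titration fitted to Hill.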

[15] = biological target: Vitamin D3 receptor (Homo sapiens) (UniProt P11473); test: qHTS assay for small molecule antagonists of vitamin D receptor signaling (AID 588541; calls by dose curve;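 note: receptor activated by calcitriol during compound treatment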)
Chain of Vitamin D3 receptor (Homo sapiens) (P11473 whole entry, looked up): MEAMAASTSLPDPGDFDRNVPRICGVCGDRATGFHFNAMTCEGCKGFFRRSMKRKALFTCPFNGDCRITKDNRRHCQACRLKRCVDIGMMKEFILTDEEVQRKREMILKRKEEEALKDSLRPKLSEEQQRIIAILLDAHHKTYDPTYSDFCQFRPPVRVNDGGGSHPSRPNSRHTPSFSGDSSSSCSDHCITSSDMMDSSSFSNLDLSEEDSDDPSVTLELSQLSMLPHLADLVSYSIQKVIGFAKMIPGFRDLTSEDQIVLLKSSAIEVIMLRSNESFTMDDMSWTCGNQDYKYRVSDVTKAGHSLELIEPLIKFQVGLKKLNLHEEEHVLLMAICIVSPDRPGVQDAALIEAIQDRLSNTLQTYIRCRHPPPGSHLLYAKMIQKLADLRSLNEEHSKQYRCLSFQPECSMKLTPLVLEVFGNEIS
Procedure, shortened: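 VDR-UAS-bla HEK293T cells (2000/well, 2% charcoal-stripped FBS) were treated with titrated compounds plus 1-alpha,25-dihydroxyvitamin D3 (50 nM or 3 nM final) for 16 h at 37 C. CCF4 beta-lactamase fluorescence was read; Hill fits gave IC50.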

[16] = qHTS assay for small molecule activators of the human pregnane X receptor (PXR) signaling pathway (AID 720659; call rule not given here)
[17] = biological target: Glucocorticoid receptor (Homo sapiens) (UniProt P04150); test: qHTS assay for small molecule antagonists of glucocorticoid receptor signaling (AID 588533; active = well fitted inhibition curve with a large enough effect in the signal ratio, with a control signal flat, not every such curve was filed as active; the % refers to the signal ratio;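 note: cells stimulated with 2 nM dexamethasone as agonist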)
Chain of Glucocorticoid receptor (Homo sapiens) (P04150 whole entry, looked up): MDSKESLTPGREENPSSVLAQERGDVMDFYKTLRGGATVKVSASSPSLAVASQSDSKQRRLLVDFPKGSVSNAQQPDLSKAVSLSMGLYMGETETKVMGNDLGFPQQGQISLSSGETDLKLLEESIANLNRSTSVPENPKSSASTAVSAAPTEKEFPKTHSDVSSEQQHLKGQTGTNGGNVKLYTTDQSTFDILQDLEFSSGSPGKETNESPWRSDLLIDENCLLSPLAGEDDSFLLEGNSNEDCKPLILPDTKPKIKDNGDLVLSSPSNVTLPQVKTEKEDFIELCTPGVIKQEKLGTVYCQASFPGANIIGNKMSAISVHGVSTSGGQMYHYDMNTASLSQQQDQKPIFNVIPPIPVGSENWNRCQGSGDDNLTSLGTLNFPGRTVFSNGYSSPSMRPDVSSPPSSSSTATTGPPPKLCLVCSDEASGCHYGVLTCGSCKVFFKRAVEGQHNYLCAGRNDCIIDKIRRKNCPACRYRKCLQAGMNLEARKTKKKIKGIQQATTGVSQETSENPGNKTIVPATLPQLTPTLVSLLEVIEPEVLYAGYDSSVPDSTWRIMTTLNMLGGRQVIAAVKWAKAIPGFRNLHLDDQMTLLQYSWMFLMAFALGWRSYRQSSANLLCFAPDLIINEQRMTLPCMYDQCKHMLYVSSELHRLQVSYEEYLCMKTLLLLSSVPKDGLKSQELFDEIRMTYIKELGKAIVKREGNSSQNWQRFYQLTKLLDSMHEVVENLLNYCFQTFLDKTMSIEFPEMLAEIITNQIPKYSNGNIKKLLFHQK
Procedure, shortened: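 Antagonist-mode qHTS: compound titrations added to GRE-bla HeLa cells, then dexamethasone 2 nM final; 18 h, 37 C. CCF4 FRET fluorescence normalized to dexamethasone and DMSO; IC50 from Hill fit.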

[18] = biological target: Nuclear receptor ROR-gamma (Homo sapiens) (UniProt P51449); test: qHTS assay for small molecule antagonists of the retinoid-related orphan receptor gamma (ROR-gamma) signaling pathway (AID 651802); note: nearly all actives have a fitted effect of over 60% in size; note: potency is the fitted concentration of half-maximal effect
Chain of Nuclear receptor ROR-gamma (Homo sapiens) (P51449 whole entry, looked up): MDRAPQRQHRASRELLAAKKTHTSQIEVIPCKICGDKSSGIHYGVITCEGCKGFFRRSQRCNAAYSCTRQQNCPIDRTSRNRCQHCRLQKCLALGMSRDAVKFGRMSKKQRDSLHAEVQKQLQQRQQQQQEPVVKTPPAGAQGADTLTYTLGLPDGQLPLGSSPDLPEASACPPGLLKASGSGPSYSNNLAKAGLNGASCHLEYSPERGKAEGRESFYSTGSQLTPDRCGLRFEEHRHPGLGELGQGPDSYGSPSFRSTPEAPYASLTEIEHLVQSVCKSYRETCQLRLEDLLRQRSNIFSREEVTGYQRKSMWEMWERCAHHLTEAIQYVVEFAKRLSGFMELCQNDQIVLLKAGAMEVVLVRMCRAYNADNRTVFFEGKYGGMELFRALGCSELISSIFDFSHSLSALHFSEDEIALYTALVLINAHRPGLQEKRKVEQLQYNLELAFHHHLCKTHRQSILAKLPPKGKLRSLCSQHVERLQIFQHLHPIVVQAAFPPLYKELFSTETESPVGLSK
Procedure, shortened: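 Luciferase read-out: ONE-Glo luminescence after 30 min at room temperature, following 16hr doxycycline induction at 37C, 5% CO2 of CHO cells with TET-inducible ROR and RORE-LUC reporter; decreased luminescence = reduced reporter activity.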

[19] = qHTS assay for cell viability of HEK293 cells (AID 743288); conditions: ATP luminescence (CellTiter-Glo), 18 h; max response: active compounds read low; note: nearly all actives have a fitted effect of over 50% in size
Procedure, shortened: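 Readout is luciferase-coupled ATP content (CellTiter-Glo luminescence, 30 min room temperature) as a measure of metabolically competent cells. Parental HEK293 cells were plated 5 h or more before compound addition, then treated 18 h at 37 C.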

[20] = qHTS assay for small molecule agonists of the antioxidant response element (ARE) signaling pathway (AID 651741; active = well fitted activation curve with a large enough effect in the signal ratio; the % refers to the signal ratio; note: potency is the fitted concentration of half-maximal effect)
Procedure, shortened: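 Beta-lactamase reporter expression driven by the antioxidant response element in HepG2 cells was detected by fluorescence with LiveBLAzer B/G FRET substrate (2 h, room temperature) following 16 h compound treatment at 37 C.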

For `CCCCCCCC/C=C\CCCCCCCC(=O)N(CCO)CCO`, the outcome [1] was “inactive”, the outcome [2] was “inactive” and the Potency [3] was “inactive”. For the same compound, the Potency [4] was “inactive”, the Potency [5] was “inactive” and the activation [6] was 3.7%. It also gave a max response [7] of -24.9%.
In the case of `Oc1cc(Cl)cc(Cl)c1Cl`, the activity change, negative = cytotoxicity [8] is reported as -14.4%, the Potency [9] is reported as “inactive” and the Potency [10] is reported as “inactive”. For the same compound, the Potency [11] was “inactive”, the Potency [12] was “inactive” and the Potency [4] was “inactive”. For the same compound, the Potency [13] was “inactive”, the outcome [14] was “inactive” and the Potency [5] was “inactive”. For the same compound, the Potency [15] was “inactive”, the max response [7] was -7.11% and the outcome [16] was “inactive”.
For `O=C(OCc1ccccc1)c1ccccc1O`, the activity change, negative = cytotoxicity [8] was -9.56%, the Potency [10] was “inactive” and the outcome [1] was “inactive”. The outcome [2] was “inactive”, the Potency [12] was “inactive” and the Potency [3] was “inactive”. For the same compound, the Potency [4] was “inactive”, the Potency [13] was “inactive” and the outcome [14] was “inactive”. For the same compound, the Potency [5] was “inactive”, the Potency [17] was “inactive” and the Potency [15] was “inactive”. The activation [6] was -0.301% and -2.68%, the Potency [18] was “inactive” and the outcome [16] was “inactive”.
In the case of `CC(C)(C)C(=O)C1C(=O)c2ccccc2C1=O`, the Potency [8] is reported as 12.6 µM (active), the Potency [11] is reported as “inactive” and the outcome [2] is reported as “inactive”. For the same compound, the Potency [12] was “inactive”, the Potency [3] was “inactive” and the Potency [13] was “inactive”. The outcome [14] was “inactive”, the Potency [5] was “inactive” and the Potency [15] was “inactive”. The activation [6] was 1.49%, the max response [7] was -24.2% and the max response [19] was -22.9%.
For `O=C1c2ccccc2C(=O)C1(O)O`, the Potency [9] was “inactive”, the outcome [2] was “inactive” and the Potency [12] was “inactive”. The Potency [4] was “inactive”, the outcome [14] was “inactive” and the Potency [5] was “inactive”. For the same compound, the Potency [15] was “inactive”, the Potency [20] was 66.8 µM (active) and the activation [6] was -0.508%. For the same compound, the max response [7] was -29.9%, the max response [19] was -12.1% and the outcome [16] was “inactive”.
With `O=C(Cl)c1ccc([N+](=O)[O-])cc1` the activity change, negative = cytotoxicity [8] was -20%, the Potency [11] was “inactive” and the outcome [1] was “inactive”. For the same compound, the Potency [12] was “inactive”, the Potency [4] was “inactive” and the Potency [13] was “inactive”. For the same compound, the outcome [14] was “inactive”, the Potency [5] was “inactive” and the Potency [17] was “inactive”. For the same compound, the Potency [20] was “inactive”, the activation [6] was -1.16% and the Potency [18] was “inactive”. For the same compound, the max response [7] was 1.64%, the max response [19] was 0.724% and the outcome [16] was “inactive”.
In the case of `CC1=C(/C=C/C(C)=C/C=C/C(C)=C/C=O)C(C)(C)CCC1`, the Potency [9] is reported as 31.6 µM (active), the Potency [10] is reported as 39.8 µM (active) and the Potency [13] is reported as 50.1 µM (active). The Potency [15] was “inactive”, the Potency [20] was 29.8 µM (active) and the activation [6] was -2.37%. The max response [7] was 2.27%.
In the case of `CC/C=C/C/C=C/C/C=C/CCCCCCCC(=O)OCC`, the activity change, negative = cytotoxicity [8] is reported as -19.6%, the Potency [10] is reported as “inactive” and the outcome [2] is reported as “inactive”. The Potency [12] was 10 µM (active), the Potency [13] was 31.6 µM (active) and the Potency [17] was “inactive”. For the same compound, the Potency [15] was “inactive”, the Potency [20] was 59.6 µM (active) and the activation [6] was -1.38%. The Potency [18] was “inactive” and the max response [7] was -18.4%.
In the case of `Cc1cc2nc(N)sc2cc1C`, the Potency [12] is reported as 15.8 µM (active), the Potency [4] is reported as “inactive” and the Potency [15] is reported as “inactive”. For the same compound, the activation [6] was -0.263%, the Potency [18] was “inactive” and the max response [19] was -12.3%.
In the case of `CCN(CC)c1ccc(N)cc1`, the activity change, negative = cytotoxicity [8] is reported as -96.6% (active), the Potency [9] is reported as “inactive” and the Potency [10] is reported as “inactive”. The outcome [1] was “inactive”, the outcome [2] was “inactive” and the Potency [3] was “inactive”. For the same compound, the Potency [4] was “inactive”, the Potency [15] was “inactive” and the Potency [20] was 37.6 µM (active). For the same compound, the activation [6] was 0.867% and the Potency [18] was 37.6 µM (active).
With `Cc1c2ccccc2c(C)c2c1ccc1ccccc12` the activity change, negative = cytotoxicity [8] was -137% (active), the Potency [10] was “inactive” and the Potency [11] was “inactive”. The outcome [1] was “inactive”, the outcome [2] was “inactive” and the Potency [3] was 39.8 µM (active). For the same compound, the outcome [14] was “inactive”, the Potency [5] was 4.47 µM (active) and 15.8 µM (active) and the Potency [20] was 10.6 µM (active) and 24.3 µM (active). The Potency [18] was 13.3 µM (active).
For `CN(C)c1ccc(C(=N)c2ccc(N(C)C)cc2)cc1`, the Potency [3] was 50.1 µM (active), the outcome [14] was “inactive” and the Potency [17] was “inactive”. The Potency [15] was “inactive”, the activation [6] was 3.33% and the Potency [18] was 5.31 µM (active). The max response [7] was -25.3%.
